Test results taken from PubChem BioAssay (NCATS).
Results filed as inconclusive are left out. Active and inactive are the calls of the source. Calls follow the shape of the dose curve; as a rule, active = well fitted curve in the direction sought with a large enough effect; inconclusive = small, poorly fitted or top-dose-only effect, or another doubt; inactive = no such curve, though single readings can be large; an effect the other way counts as inactive or inconclusive. Non-standard residues stand in square brackets, D forms with d. Residues, ends and D or L forms follow the SMILES beside them. *: point of attachment. Nva = CCC[C@H](N)C(=O)O; Cbz = O=C(OCc1ccccc1)*

Key:
[1] = qHTS of pediatric cancer cell lines to identify multiple opportunities for drug repurposing: Confirmatory screen for U-2 OS cells (AID 1347122); also: nearly all actives have a fitted effect of over 65% in size; also: potency is read from the fitted curve at half-maximal effect
How it was run: (§1)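 Cells (500-1,000/well) in growth media were settled 5 h at 37 degrees C, then given compounds for 48 h. Viability was read as CellTiter-Glo luminescence. Primary runs used MIPE at 11 points (0.78 nM-46 µM) and NPC at 8 points (0.59 nM-46 µM); follow-ups used 11 points.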

[2] = qHTS of pediatric cancer cell lines to identify multiple opportunities for drug repurposing: Confirmatory screen for Rh41 cells (AID 1347123);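 also: 48 h compound exposure; nearly all actives have a fitted effect of over 60% in size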; also: potency is read from the fitted curve at half-maximal effect
How it was run: as §1

[3] = qHTS of pediatric cancer cell lines to identify multiple opportunities for drug repurposing: Confirmatory screen for RD cells (AID 1347124);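 also: cells exposed to compound for 48 h before viability readout; nearly all actives have a fitted effect of over 65% in size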; also: potency is read from the fitted curve at half-maximal effect
How it was run: as §1

[4] = qHTS of pediatric cancer cell lines to identify multiple opportunities for drug repurposing: Confirmatory screen for Rh18 cells (AID 1347125); also: nearly all actives have a fitted effect of over 55% in size; also: potency is read from the fitted curve at half-maximal effect
How it was run: as §1

[5] = qHTS of pediatric cancer cell lines to identify multiple opportunities for drug repurposing: Confirmatory screen for Rh30 cells (AID 1347126); also: nearly all actives have a fitted effect of over 55% in size; also: potency is read from the fitted curve at half-maximal effect
How it was run: as §1

[6] = qHTS of pediatric cancer cell lines to identify multiple opportunities for drug repurposing: Confirmatory screen for OHS-50 cells (AID 1347128);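 also: compound exposure lasted 48 h at 37 degrees C; nearly all actives have a fitted effect of over 55% in size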; also: potency is read from the fitted curve at half-maximal effect
How it was run: as §1

[7] = qHTS of pediatric cancer cell lines to identify multiple opportunities for drug repurposing: Confirmatory screen for SK-N-SH cells (AID 1347129);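 also: cells exposed to compound for 48 h before viability read; nearly all actives have a fitted effect of over 60% in size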; also: potency is read from the fitted curve at half-maximal effect
How it was run: as §1

[8] = system: Zika virus NS2B-NS3 protease; test: Primary screen GU AMC qHTS for Zika virus inhibitors (AID 1347154); also: nearly all actives have a fitted effect of over 70% in size
How it was run: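 Unlinked Zika NS2B hydrophilic domain/NS3 protease domain noncovalent complex (25 nM final) in 10 mM Tris-HCl pH 8.0, 0.01% Tween 20, with AMC peptide substrate. Fluorescence (ex 340, em 450 nm) change over 15 min, room temperature; percent inhibition fitted to 4-parameter Hill equation.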

[9] = qHTS of pediatric cancer cell lines to identify multiple opportunities for drug repurposing: Confirmatory screen for Saos-2 cells (AID 1347127); also: nearly all actives have a fitted effect of over 60% in size; also: potency is read from the fitted curve at half-maximal effect
How it was run: as §1

[10] = system: Zika virus NS2B-NS3 protease (linked construct); test: Primary screen NINDS Rhodamine qHTS for Zika virus inhibitors (AID 1347160); also: nearly all actives have a fitted effect of over 55% in size
How it was run: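 Rhodamine110-peptide cleavage (1.5 µM substrate) by 25 nM linked NS2B-NS3 enzyme at pH 8.0 (Tris, Tween 20), after 15 min RT preincubation with compounds; 15-min fluorescence change normalized to controls and Hill-fitted.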

[11] = system: Zika virus NS2B-NS3 protease (unlinked complex); test: Primary screen GU Rhodamine qHTS for Zika virus inhibitors: Unlinked NS2B-NS3 protease assay (AID 1347159); also: nearly all actives have a fitted effect of over 60% in size
How it was run: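 Percent inhibition came from the 15-min rise in Rhodamine110 fluorescence (1.5 microM substrate, ~15% conversion), normalized to no-inhibitor and no-enzyme wells and Hill-fitted. Unlinked protease, 25 nM, pH 8.0 Tris buffer; compounds up to 114 microM, 15-min preincubation.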

Measured: Potency

COc1cccc2c1C(=O)c1c(O)c3c(c(O)c1C2=O)C[C@@](O)(C(=O)CO)C[C@H]3O[C@H]1C[C@H](N)[C@H](O)[C@H](C)O1
active: [1] 13.1 µM | [2] 0.928 µM | [3] 5.22 µM | [4] 1.47 µM | [5] 1.17 µM | [6] 2.61 µM | [7] 0.59 µM
inactive: [8]

CN[C@H]1[C@@H](O)[C@@H]2O[C@@H]3O[C@H](C)CC(=O)[C@]3(O)O[C@@H]2[C@@H](NC)[C@H]1O
not listed: [8] | [9] | [10] | [11]
inactive: all other assays above

CC(C(C)N1CC(=O)NC(=O)C1)N1CC(=O)NC(=O)C1 (stereo unspecified)
not listed: [8] | [10] | [11]
inactive: all other assays above

CC(C)C[C@H](NC(=O)CNC(=O)c1cc(Cl)ccc1Cl)B1OC(=O)CC(CC(=O)O)(C(=O)O)O1 (stereo partly specified)
active: [1] 0.827 µM | [2] 0.233 µM | [3] 0.414 µM | [4] 0.369 µM | [5] 2.33 µM | [9] 4.65 µM | [6] 0.585 µM
inactive: [7]

O=C(O)C[C@H](O)C[C@H](O)C=Cc1c(C2CC2)nc2ccccc2c1-c1ccc(F)cc1
active: [1] 1.65 µM | [2] 4.65 µM | [3] 11.7 µM | [4] 3.69 µM | [5] 2.33 µM | [6] 10.4 µM | [7] 1.32 µM
inactive: [8]

N#CNC(=NCCCCCCOc1ccc(Cl)cc1)Nc1ccncc1
active: [1] 0.293 µM | [2] 0.0165 µM | [3] 0.0369 µM | [4] 0.0465 µM | [5] 0.0185 µM | [9] 20.8 µM

Nc1nc2c(c(=O)[nH]1)N(C=O)[C@H](CNc1ccc(C(=O)N[C@@H](CCC(=O)O)C(=O)O)cc1)CN2
not listed: [10] | [11]
inactive: all other assays above

Nc1ncn([C@@H]2O[C@H](CO)[C@@H](O)[C@@H]2O)c(=O)n1
active: [1] 8.27 µM | [2] 16.5 µM | [3] 20.8 µM | [4] 20.8 µM | [5] 18.5 µM | [9] 20.8 µM | [6] 5.85 µM | [7] 16.6 µM
inactive: [8]

CC(=O)[C@]1(O)Cc2c(O)c3c(c(O)c2[C@@H](O[C@H]2C[C@H](N)[C@@H](O)[C@H](C)O2)C1)C(=O)c1ccccc1C3=O
active: [1] 1.31 µM | [2] 0.329 µM | [3] 0.737 µM | [4] 6.57 µM | [6] 1.31 µM | [7] 0.209 µM
inactive: [5] | [9] | [8]

Oc1cc(-c2nc(-c3ccccc3)[nH]c2-c2ccncc2)ccc1Cl
active: [1] 18.5 µM | [2] 16.5 µM | [3] 16.5 µM | [4] 18.5 µM | [5] 1.31 µM | [9] 2.61 µM | [6] 18.5 µM
inactive: [8] | [10]

CS(=O)(=O)N1CCc2c(-c3cnc(N)nc3)nc(N3CCOCC3)nc21
active: [1] 1.85 µM | [2] 1.85 µM | [3] 1.31 µM | [4] 1.85 µM | [5] 1.47 µM | [9] 2.33 µM | [6] 2.93 µM | [7] 2.64 µM
inactive: [8] | [11] | [10]

CC(C)N1[N]C(=C2C=c3cc(O)ccc3=N2)c2c(N)ncnc21
active: [1] 2.33 µM | [2] 0.522 µM | [3] 11.7 µM | [4] 6.57 µM | [5] 1.65 µM | [9] 10.4 µM | [6] 5.22 µM
inactive: [8]

CCS(=O)(=O)Nc1ccc2[nH]c(O)c(C(=Nc3ccc(CN4CCCCC4)cc3)c3ccccc3)c2c1
inactive: [8]
active: [1] 0.522 µM | [2] 0.522 µM | [3] 0.737 µM | [4] 4.65 µM | [5] 1.65 µM | [9] 0.737 µM | [6] 5.22 µM | [7] 0.332 µM

CC(C)C[C@H](NC(=O)[C@@H](NC(=O)c1cccc(-c2ccccc2)n1)[C@@H](C)O)B(O)O
inactive: [11] | [10]
active: [1] 0.0369 µM | [2] 0.0737 µM | [3] 0.0522 µM | [4] 0.0827 µM | [5] 3.29 µM | [9] 0.414 µM | [6] 0.131 µM | [7] 0.059 µM

Cc1ccc([N+](=O)[O-])cc1S(=O)(=O)N(C)N=Cc1cnc2ccc(Br)cn12
inactive: [8]
active: [1] 7.37 µM | [2] 0.329 µM | [3] 4.65 µM | [4] 1.31 µM | [5] 4.65 µM | [9] 2.33 µM | [6] 0.465 µM | [7] 0.235 µM

O=S(=O)(O)CCSSCCS(=O)(=O)O
not listed: [10] | [11]
inactive: all other assays above

CC(=O)NCC(=O)N1[C@H]2CC[C@H]1c1cc(Nc3ncc(C(F)(F)F)c(NC4CCC4)n3)ccc12
active: [1] 1.85 µM | [2] 1.31 µM | [3] 13.1 µM | [4] 2.93 µM | [5] 3.69 µM | [9] 0.585 µM | [6] 2.61 µM | [7] 2.09 µM
inactive: [8]

O=C(C=CC#Cc1cccc(NS(=O)(=O)c2ccccc2)c1)NO
active: [1] 0.928 µM | [2] 1.65 µM | [3] 5.22 µM | [4] 2.33 µM | [5] 5.22 µM | [9] 2.93 µM | [6] 5.85 µM | [7] 4.18 µM

CC(C)C[C@@H](C=O)NC(=O)[C@H](CC(C)C)NC(=O)[C@H](CC(C)C)NC(=O)OCc1ccccc1 (Cbz-Leu-Leu-Leu-aldehyde)
inactive: [8]
active: [1] 2.08 µM | [2] 1.17 µM | [3] 0.657 µM | [4] 1.65 µM | [5] 3.29 µM | [9] 1.47 µM | [6] 0.928 µM | [7] 0.833 µM

CC(C)(O)Cn1c(NC(=O)c2ccc(-c3cn[nH]c3)s2)nc2cc(CN3CCOCC3)ccc21
active: [1] 1.17 µM | [2] 0.585 µM | [3] 0.827 µM | [4] 1.31 µM | [5] 0.657 µM | [9] 0.585 µM | [6] 0.827 µM | [7] 1.32 µM

Oc1ccc(-c2ccc(-c3cc(Nc4cccc(CNC5CC5)c4)n[nH]3)cc2)c(O)c1
inactive: [7]
active: [1] 5.22 µM | [2] 3.69 µM | [3] 5.22 µM | [4] 16.5 µM | [5] 5.22 µM | [9] 9.27 µM | [6] 1.47 µM

CC(C=CC(=O)NO)=C[C@@H](C)C(=O)c1ccc(N(C)C)cc1
active: [1] 0.657 µM | [2] 1.47 µM | [3] 1.31 µM | [4] 0.928 µM | [9] 1.85 µM | [6] 1.47 µM | [7] 2.96 µM
inactive: [5]

FC(F)c1nc2ccccc2n1-c1nc(N2CCOCC2)nc(N2CCOCC2)n1
inactive: [8] | [11] | [10]
active: [1] 4.65 µM | [2] 2.93 µM | [3] 8.27 µM | [4] 1.85 µM | [5] 1.65 µM | [9] 0.827 µM | [6] 1.65 µM | [7] 2.35 µM

CCN(CC)CCNC(=O)c1c(C)[nH]c(C=C2C(=O)Nc3ccc(F)cc32)c1C
inactive: [8]
active: [1] 24 µM | [2] 7.59 µM | [3] 15.1 µM | [4] 26.9 µM | [5] 12 µM | [9] 26.9 µM | [6] 10.7 µM | [7] 9.59 µM

CCC[C@@H](C=O)NC(=O)[C@H](CC(C)C)NC(=O)[C@H](CC(C)C)NC(=O)OCc1ccccc1 (Cbz-Leu-Leu-[Nva]-aldehyde)
inactive: [8]
active: [1] 2.61 µM | [2] 1.04 µM | [3] 1.31 µM | [4] 3.69 µM | [5] 4.14 µM | [9] 3.29 µM | [6] 2.33 µM | [7] 1.32 µM

COC1=C2C[C@@H](C)C[C@H](OC)[C@@H](O)[C@@H](C)C=C(C)[C@H](OC(N)=O)[C@@H](OC)C=CC=C(C)C(=O)NC(=CC1=O)C2=O
active: [1] 1.04 µM | [2] 2.33 µM | [3] 0.928 µM | [4] 2.08 µM | [5] 1.31 µM | [9] 0.928 µM | [6] 4.65 µM | [7] 2.35 µM

CC(=O)O[C@H]1C[C@@H]2CC[C@H]3[C@H]4C[C@H]([N+]5(C)CCCCC5)[C@@H](OC(C)=O)[C@@]4(C)CC[C@@H]3[C@@]2(C)C[C@H]1N1CCCCC1
inactive: [1] | [3] | [8]
active: [2] 7.37 µM | [4] 10.4 µM | [5] 8.27 µM | [6] 16.5 µM | [7] 20.9 µM

Cc1cc(Nc2ncc3c(n2)N(C)C(=O)N(c2cc(NC(=O)c4cccc(C(F)(F)F)c4)ccc2C)C3)n(C)n1
inactive: [5]
active: [1] 0.369 µM | [2] 0.208 µM | [3] 0.657 µM | [4] 0.737 µM | [9] 0.585 µM | [7] 0.332 µM

Cn1cc(CNCC2CCN(c3ncc(C(=O)NO)cn3)CC2)c2ccccc21
inactive: [8]
active: [1] 0.208 µM | [2] 0.0329 µM | [3] 0.329 µM | [4] 0.131 µM | [5] 0.293 µM | [9] 0.208 µM | [6] 0.131 µM | [7] 0.469 µM

COC(=O)[C@@H]1[C@H]2C[C@@H]3c4[nH]c5ccccc5c4CCN3C[C@@H]2CC[C@@H]1O
not listed: [10] | [11]
inactive: all other assays above

C=CC(=O)N1CCc2ccc(-n3c(=O)ccc4cnc5ccc(-c6cnn(C)c6)cc5c43)cc21
active: [1] 5.22 µM | [2] 8.27 µM | [3] 10.4 µM | [5] 5.22 µM | [9] 5.22 µM | [6] 7.37 µM | [7] 5.9 µM
inactive: [4] | [8]
